Holding throughout (assay): DAPPL (digital affinity profiling via proximity ligation, sequencing); 10 mM Tris-HCl pH 7.5, 50 mM NaCl, 1 mM DTT, 4% glycerol, room temperature, 30 min; GST-TFs on glutathione beads, 16-mer random dsDNA library, 0.1% formaldehyde crosslink after washing; high values mean tight binding
For one assay, the target named is T1, FLI1 (Homo sapiens, UniProt Q01543 1-452).
T1 sequence: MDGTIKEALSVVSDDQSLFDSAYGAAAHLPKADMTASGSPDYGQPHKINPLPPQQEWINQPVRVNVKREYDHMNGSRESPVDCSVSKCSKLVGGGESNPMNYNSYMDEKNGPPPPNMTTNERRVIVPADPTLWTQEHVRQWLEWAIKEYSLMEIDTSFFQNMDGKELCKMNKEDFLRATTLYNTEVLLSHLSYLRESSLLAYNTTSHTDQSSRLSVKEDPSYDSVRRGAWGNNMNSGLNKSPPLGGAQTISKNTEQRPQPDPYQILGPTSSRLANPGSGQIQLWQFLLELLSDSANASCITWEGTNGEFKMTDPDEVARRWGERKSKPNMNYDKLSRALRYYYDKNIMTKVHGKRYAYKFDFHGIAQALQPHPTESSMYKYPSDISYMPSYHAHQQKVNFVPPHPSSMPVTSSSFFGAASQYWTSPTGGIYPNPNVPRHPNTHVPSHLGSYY
Particulars: protein: recombinant; tags: N-terminal GST; dsDNA, one strand shown. The essentials: (§1)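 Binding signal is each hexamer's read frequency for a factor divided by its frequency in the tag-only sample. The factors were GST-fused human transcription factors from yeast, captured on glutathione beads, DNA-barcoded and pooled with that sample. Pools were incubated with 200 nmole of a random double-stranded 16-mer DNA library in Tris/NaCl/DTT/glycerol buffer at room temperature for 30 min, then washed, crosslinked with 0.1% formaldehyde, proximity-ligated with BsaI/T4 ligase (1 h, 37 °C), PCR-amplified and sequenced on an Illumina NextSeq500.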

A further assay concerns the target T2, ELK1 (Homo sapiens, UniProt P19419 1-428).
T2 sequence: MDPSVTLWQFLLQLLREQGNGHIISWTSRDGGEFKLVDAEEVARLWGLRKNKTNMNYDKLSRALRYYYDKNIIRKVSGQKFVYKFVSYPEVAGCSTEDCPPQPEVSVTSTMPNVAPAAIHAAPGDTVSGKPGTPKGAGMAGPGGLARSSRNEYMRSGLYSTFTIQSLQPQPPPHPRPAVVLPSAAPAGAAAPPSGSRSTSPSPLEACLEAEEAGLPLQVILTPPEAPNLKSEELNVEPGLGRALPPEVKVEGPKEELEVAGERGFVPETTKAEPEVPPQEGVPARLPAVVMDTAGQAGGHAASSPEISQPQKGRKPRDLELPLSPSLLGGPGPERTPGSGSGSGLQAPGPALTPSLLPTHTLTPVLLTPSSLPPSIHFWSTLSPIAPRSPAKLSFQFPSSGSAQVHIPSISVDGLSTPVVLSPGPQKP
As to conditions: protein: recombinant; tags: N-terminal GST; dsDNA, one strand shown. In short, it runs like this:
as §1

The next assay has as its target T3, GABPA (Homo sapiens, UniProt Q06546 1-454).
T3 sequence: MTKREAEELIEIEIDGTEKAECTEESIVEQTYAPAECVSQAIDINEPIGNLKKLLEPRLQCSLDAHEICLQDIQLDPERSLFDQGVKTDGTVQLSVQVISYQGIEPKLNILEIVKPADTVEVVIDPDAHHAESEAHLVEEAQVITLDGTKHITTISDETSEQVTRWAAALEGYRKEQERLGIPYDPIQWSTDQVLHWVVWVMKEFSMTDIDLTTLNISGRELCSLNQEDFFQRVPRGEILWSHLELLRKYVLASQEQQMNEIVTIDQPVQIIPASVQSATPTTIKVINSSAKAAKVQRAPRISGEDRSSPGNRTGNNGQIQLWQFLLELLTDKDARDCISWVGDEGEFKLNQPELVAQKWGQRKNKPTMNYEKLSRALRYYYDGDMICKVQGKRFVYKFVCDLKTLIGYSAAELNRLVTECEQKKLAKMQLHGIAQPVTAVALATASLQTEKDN
Particulars: protein: recombinant; tags: N-terminal GST; dsDNA, one strand shown. In short, it runs like this:
as §1

Another assay addresses T4, ERG (Homo sapiens, UniProt P11308 1-479).
T4 sequence: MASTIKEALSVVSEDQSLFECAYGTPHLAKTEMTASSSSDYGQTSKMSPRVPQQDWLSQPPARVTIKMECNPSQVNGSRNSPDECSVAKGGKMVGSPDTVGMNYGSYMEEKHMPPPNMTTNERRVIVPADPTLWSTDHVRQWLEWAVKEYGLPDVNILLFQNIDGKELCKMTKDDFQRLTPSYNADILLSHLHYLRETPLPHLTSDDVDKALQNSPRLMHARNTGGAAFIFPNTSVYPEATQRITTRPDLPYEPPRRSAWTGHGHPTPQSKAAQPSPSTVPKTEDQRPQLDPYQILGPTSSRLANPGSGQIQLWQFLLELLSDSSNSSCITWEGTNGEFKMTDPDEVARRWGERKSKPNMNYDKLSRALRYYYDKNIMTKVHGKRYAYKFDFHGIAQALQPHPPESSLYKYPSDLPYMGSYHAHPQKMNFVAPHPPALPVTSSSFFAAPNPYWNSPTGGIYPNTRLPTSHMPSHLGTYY
Particulars: protein: recombinant; tags: N-terminal GST; dsDNA, one strand shown. In short, it runs like this: as §1

A further assay deals with ELF1 (Homo sapiens, UniProt P32519 1-619). As to conditions: protein: recombinant; tags: N-terminal GST; dsDNA, one strand shown. In short, it runs like this: as §1
ELF1, sequence (P32519 whole entry): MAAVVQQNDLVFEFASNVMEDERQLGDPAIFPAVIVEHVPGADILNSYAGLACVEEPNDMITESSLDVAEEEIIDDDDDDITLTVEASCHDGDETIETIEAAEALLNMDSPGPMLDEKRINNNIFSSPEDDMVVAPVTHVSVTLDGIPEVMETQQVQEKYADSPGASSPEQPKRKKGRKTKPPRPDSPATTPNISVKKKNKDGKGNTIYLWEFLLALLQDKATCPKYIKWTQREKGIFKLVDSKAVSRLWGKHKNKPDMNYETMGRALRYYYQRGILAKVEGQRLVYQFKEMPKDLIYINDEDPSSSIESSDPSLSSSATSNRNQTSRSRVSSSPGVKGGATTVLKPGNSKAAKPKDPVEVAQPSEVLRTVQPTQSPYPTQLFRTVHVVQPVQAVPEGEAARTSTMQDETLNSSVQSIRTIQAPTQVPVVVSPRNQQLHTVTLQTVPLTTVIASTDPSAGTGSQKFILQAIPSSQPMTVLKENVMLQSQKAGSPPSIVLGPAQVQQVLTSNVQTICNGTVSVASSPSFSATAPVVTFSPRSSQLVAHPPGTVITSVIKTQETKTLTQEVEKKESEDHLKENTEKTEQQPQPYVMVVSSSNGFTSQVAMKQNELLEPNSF
The next assay has as its target T5, EHF (Homo sapiens, UniProt Q9NZC4 1-300).
T5 sequence: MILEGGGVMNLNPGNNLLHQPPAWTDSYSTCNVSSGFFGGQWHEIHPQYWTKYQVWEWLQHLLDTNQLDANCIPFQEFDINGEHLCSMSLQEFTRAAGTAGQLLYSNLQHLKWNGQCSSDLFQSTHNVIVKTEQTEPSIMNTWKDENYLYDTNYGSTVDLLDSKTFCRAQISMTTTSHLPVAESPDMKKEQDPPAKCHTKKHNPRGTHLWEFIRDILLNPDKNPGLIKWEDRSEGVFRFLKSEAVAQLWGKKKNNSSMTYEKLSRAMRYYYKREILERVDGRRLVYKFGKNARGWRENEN
Particulars: protein: recombinant; tags: N-terminal GST; dsDNA, one strand shown. The essentials:
as §1

A further assay addresses SPI1 (Homo sapiens, UniProt P17947 1-270). Particulars: protein: recombinant; tags: N-terminal GST; dsDNA, one strand shown. In short, it runs like this:
as §1

The next assay concerns the target SPIB (Homo sapiens, UniProt Q01892 1-262). Particulars: protein: recombinant; tags: N-terminal GST; dsDNA, one strand shown. In short, it runs like this:
as §1

Another assay addresses T6, ELK3 (Homo sapiens, UniProt P41970 1-407).
T6 sequence: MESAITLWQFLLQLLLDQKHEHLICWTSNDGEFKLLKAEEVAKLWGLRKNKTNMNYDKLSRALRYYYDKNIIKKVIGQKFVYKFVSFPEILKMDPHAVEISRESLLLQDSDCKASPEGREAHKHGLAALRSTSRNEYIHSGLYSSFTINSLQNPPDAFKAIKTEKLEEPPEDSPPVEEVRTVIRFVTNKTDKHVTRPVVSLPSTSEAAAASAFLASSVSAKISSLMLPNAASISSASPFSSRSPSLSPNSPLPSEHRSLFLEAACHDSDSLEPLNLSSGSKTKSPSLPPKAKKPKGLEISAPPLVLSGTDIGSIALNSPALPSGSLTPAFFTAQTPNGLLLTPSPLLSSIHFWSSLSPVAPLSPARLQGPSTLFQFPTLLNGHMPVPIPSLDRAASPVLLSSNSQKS
As to conditions: protein: recombinant; tags: N-terminal GST; dsDNA, one strand shown. In short, it runs like this: as §1

The target in a further assay is T7, FEV (Homo sapiens, UniProt Q99581 1-238).
T7 sequence: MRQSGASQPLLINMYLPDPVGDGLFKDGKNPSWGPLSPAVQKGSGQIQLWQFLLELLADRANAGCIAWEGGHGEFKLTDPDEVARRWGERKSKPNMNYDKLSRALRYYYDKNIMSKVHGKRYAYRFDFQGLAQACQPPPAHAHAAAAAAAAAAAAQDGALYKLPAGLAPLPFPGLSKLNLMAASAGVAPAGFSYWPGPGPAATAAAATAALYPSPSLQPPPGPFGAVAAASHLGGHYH
As to conditions: protein: recombinant; tags: N-terminal GST; dsDNA, one strand shown. The essentials: as §1

The next assay has as its target ETV5 (Homo sapiens, UniProt P41161 1-510). As to conditions: protein: recombinant; tags: N-terminal GST; dsDNA, one strand shown. In short, it runs like this:
as §1

In the next assay the target is HSF1 (Homo sapiens, UniProt Q00613 1-529). As to conditions: protein: recombinant; tags: N-terminal GST; chain copies: 3; dsDNA, one strand shown. In short, it runs like this: as §1
HSF1, sequence (Q00613 whole entry): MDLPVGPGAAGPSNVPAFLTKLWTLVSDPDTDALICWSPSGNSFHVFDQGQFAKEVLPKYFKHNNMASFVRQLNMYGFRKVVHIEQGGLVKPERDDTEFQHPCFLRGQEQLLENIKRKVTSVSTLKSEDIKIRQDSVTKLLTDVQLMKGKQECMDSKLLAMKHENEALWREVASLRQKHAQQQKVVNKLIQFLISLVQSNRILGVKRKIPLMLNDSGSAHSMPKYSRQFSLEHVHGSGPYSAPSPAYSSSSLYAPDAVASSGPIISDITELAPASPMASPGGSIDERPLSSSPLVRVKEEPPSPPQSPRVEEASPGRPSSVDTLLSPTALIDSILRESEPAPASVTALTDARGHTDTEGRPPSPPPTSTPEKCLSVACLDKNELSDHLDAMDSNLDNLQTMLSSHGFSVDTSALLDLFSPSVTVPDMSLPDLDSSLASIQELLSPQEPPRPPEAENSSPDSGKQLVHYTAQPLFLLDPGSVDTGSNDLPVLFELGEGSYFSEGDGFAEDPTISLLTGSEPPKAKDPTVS
Another assay has as its target T8, SPIC (Homo sapiens, UniProt Q8N5J4 1-248).
T8 sequence: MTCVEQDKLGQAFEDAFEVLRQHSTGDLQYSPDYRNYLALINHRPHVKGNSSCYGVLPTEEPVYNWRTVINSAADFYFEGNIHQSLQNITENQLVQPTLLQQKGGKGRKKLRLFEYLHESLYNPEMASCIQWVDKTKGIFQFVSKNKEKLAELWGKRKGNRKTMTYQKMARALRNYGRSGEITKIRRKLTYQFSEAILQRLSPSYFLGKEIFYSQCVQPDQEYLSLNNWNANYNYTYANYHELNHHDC
As to conditions: protein: recombinant; tags: N-terminal GST; dsDNA, one strand shown. In short, it runs like this:
as §1

Another assay concerns the target ELF4 (Homo sapiens, UniProt Q99607 1-663). As to conditions: protein: recombinant; tags: N-terminal GST; dsDNA, one strand shown. The essentials:
as §1

In a further assay the target is T9, ELK4 (Homo sapiens, UniProt P28324-2 1-405).
T9 sequence: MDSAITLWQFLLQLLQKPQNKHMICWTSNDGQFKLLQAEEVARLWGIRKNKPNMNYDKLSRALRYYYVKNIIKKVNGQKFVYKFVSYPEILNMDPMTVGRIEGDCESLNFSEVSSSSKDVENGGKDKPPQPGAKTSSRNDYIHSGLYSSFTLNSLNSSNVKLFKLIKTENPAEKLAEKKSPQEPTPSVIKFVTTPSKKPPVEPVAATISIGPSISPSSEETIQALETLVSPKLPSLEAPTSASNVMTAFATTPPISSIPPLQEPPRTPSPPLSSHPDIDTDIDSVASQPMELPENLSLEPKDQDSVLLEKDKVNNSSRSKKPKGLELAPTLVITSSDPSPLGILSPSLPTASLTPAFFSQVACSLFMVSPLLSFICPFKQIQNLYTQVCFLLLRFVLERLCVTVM
Particulars: protein: recombinant; tags: N-terminal GST; dsDNA, one strand shown. In short, it runs like this: as §1

The next assay addresses T10, ETV2 (Homo sapiens, UniProt O00321 1-342).
T10 sequence: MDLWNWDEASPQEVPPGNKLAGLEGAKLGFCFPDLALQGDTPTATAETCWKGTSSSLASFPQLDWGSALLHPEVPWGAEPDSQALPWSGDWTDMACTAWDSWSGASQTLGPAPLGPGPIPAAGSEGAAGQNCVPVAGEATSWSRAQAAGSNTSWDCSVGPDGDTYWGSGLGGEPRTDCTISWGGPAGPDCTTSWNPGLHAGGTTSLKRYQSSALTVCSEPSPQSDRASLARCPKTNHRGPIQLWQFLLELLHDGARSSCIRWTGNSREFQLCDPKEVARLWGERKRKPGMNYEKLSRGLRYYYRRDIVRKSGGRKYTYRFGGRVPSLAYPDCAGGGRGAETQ
As to conditions: protein: recombinant; tags: N-terminal GST; dsDNA, one strand shown. In short, it runs like this: as §1

Another assay addresses T11, ELF3 (Homo sapiens, UniProt P78545 1-371).
T11 sequence: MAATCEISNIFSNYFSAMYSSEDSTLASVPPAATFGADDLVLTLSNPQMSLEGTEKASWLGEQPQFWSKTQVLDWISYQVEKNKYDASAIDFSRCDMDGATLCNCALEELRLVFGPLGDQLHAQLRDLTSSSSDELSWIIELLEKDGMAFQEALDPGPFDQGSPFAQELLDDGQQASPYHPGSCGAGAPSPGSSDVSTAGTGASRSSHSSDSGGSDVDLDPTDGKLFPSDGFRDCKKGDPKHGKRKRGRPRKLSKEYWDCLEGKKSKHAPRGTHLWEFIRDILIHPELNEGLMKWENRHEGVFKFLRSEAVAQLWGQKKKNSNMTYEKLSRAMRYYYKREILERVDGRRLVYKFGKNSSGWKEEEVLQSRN
As to conditions: protein: recombinant; tags: N-terminal GST; dsDNA, one strand shown. The essentials: as §1

Another assay concerns the target CRX (Homo sapiens, UniProt O43186 1-299). Particulars: protein: recombinant; tags: N-terminal GST; dsDNA, one strand shown. The essentials: as §1
The next assay concerns the target ETV1 (Homo sapiens, UniProt P50549 1-477). Particulars: protein: recombinant; tags: N-terminal GST; dsDNA, one strand shown. In short, it runs like this: as §1

ELF4, sequence (Q99607 whole entry): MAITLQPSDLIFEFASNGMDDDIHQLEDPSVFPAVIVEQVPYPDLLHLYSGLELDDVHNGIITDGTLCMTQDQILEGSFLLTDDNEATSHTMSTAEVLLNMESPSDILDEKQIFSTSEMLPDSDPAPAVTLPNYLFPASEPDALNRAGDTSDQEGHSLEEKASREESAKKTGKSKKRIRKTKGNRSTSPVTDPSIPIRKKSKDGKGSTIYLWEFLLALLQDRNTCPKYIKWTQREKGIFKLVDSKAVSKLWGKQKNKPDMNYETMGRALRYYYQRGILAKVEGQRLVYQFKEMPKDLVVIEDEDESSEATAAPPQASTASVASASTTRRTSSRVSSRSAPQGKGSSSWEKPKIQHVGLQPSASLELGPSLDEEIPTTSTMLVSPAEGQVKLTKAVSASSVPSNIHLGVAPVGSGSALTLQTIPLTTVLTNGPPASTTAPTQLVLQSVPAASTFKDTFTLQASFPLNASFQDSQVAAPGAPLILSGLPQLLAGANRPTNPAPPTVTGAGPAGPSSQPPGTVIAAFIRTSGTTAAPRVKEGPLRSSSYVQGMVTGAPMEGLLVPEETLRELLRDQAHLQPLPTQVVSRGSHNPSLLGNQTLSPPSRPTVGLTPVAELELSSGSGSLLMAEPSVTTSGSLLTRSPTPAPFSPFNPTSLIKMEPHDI
ETV1, sequence (P50549 whole entry): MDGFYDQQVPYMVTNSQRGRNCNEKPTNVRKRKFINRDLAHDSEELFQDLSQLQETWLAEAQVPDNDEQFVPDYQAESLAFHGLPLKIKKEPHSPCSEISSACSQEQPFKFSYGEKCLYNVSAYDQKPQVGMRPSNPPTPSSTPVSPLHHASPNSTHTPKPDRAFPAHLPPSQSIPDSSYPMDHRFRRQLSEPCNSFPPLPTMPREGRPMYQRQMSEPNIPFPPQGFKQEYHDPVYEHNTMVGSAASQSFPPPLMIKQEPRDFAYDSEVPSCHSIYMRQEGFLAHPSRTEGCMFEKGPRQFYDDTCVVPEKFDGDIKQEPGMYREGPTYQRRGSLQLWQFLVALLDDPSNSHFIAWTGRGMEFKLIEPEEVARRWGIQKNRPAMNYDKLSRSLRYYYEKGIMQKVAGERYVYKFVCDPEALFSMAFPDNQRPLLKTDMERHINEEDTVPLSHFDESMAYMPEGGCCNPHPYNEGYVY
SPIB, sequence (Q01892 whole entry): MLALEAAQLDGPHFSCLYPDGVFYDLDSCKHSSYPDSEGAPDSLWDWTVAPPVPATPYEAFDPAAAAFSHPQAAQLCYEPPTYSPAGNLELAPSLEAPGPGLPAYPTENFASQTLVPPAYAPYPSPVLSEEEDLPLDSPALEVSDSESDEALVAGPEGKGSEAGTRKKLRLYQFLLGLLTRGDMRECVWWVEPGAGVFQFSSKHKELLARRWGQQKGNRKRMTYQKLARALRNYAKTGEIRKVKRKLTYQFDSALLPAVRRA
CRX, sequence (O43186 whole entry): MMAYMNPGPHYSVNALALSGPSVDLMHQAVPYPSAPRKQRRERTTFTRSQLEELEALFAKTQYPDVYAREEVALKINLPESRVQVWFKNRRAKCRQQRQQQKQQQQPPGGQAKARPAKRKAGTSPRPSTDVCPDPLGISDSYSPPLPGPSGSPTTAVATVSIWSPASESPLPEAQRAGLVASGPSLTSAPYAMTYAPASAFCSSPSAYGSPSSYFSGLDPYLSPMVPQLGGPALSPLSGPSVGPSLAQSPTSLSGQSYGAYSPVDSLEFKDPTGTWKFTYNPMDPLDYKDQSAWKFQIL
ETV5, sequence (P41161 whole entry): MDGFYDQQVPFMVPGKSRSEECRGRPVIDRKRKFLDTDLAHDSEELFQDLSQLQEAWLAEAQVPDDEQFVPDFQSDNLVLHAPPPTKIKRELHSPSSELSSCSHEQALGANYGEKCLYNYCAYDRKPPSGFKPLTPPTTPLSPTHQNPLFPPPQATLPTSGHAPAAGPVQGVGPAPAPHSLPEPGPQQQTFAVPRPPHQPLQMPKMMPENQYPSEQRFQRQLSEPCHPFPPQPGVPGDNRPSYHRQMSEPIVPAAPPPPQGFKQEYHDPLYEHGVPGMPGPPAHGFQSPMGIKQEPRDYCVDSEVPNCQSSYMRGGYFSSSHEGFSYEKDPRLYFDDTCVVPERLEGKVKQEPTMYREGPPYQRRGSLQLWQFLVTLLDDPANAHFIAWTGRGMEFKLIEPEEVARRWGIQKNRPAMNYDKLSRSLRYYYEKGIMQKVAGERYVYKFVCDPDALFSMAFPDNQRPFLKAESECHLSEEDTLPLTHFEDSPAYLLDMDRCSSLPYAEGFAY

For TACCGA, the binding signal was 1.26 fold enrichment (6-mer frequency, TF over GST control) with FLI1; 1.1 fold enrichment (6-mer frequency, TF over GST control) with ELK1; 1.13 fold enrichment (6-mer frequency, TF over GST control) with GABPA; 1.07 fold enrichment (6-mer frequency, TF over GST control) with ERG; 1.17 fold enrichment (6-mer frequency, TF over GST control) with ELF1; 1.1 fold enrichment (6-mer frequency, TF over GST control) with EHF. In addition, the binding signal with SPI1 is 1.12 fold enrichment (6-mer frequency, TF over GST control); in the assay with SPIB, 1.16 fold enrichment (6-mer frequency, TF over GST control); with ELK3, 1.12 fold enrichment (6-mer frequency, TF over GST control); with FEV, 1.11 fold enrichment (6-mer frequency, TF over GST control); with ETV5, 1.14 fold enrichment (6-mer frequency, TF over GST control); with HSF1 it was 1.21 fold enrichment (6-mer frequency, TF over GST control). The binding signal in the assay with SPIC is 1.2 fold enrichment (6-mer frequency, TF over GST control); with ELF4, 1.18 fold enrichment (6-mer frequency, TF over GST control); in the assay with ELK4, 1.12 fold enrichment (6-mer frequency, TF over GST control); in the assay with ETV2, 1.04 fold enrichment (6-mer frequency, TF over GST control); with ELF3 it was 1.3 fold enrichment (6-mer frequency, TF over GST control); with CRX, 1.33 fold enrichment (6-mer frequency, TF over GST control). In addition, in the assay with ETV1, the binding signal is 1.24 fold enrichment (6-mer frequency, TF over GST control).

These data come from article PMC7862700, “An all-to-all approach to the identification of sequence-specific readers for epigenetic DNA modifications on cytosine”.
